Data: PubChem BioAssay (Tox21)
Inconclusive results are not listed. Entries that show only a call come without a potency. Active and inactive are the calls of the source. Calls follow the shape of the dose curve; as a rule, active = well fitted inhibition curve with a large enough effect in the signal ratio in the repeat runs; inconclusive = weak or mixed curves, or effect the other way; inactive = flat fitted curve, though single readings scatter; the % refers to the signal ratio.
Potency is read from the fitted curve at half-maximal effect.

Assay: qHTS assay for small molecule disruptors of the mitochondrial membrane potential (AID 720635)
Conditions: HepG2 mitochondrial membrane potential, Mito-MPS dye ratio; series mostly up to 83.2 µM
Source text: U.S. Tox21 Program National Center for Advancing Translational Sciences [NCATS] NIH Chemical Genomics Center [NCGC] U.S. Environmental Protection Agency [EPA] National Institutes of Environmental Health Sciences [NIEHS] National Toxicology Program [NTP] U.S. Food and Drug Administration [FDA] Tox21 Assay Overview: Mitochondrial membrane potential (MMP), one of the parameters for mitochondrial function, is generated by mitochondrial electron transport chain that creates an electrochemical gradient by a series of redox reactions. This gradient drives the synthesis of ATP, a crucial molecule for various cellular processes. Measuring MMP in living cells is commonly used to assess the effect of chemicals on mitochondrial function. […] The dye accumulates in the mitochondria of healthy cells as aggregates, with red fluorescence. The mitochondrial potential collapses and the dye can no longer accumulate in the mitochondria and remains in the cytoplasm in monomers, with green fluorescence.
Tox21 Assay Protocol Summary: 2,000 HepG2 cells in 5 uL/well were dispensed into black, clear-bottom 1536-well plates using a Multidrop Combi (Thermo Scientific) dispenser. The assay plates were incubated overnight at 37C to allow cells to attach to the wells, followed by the transfer of 23 nL compound or DMSO vehicle by a pin tool (Kalypsys). The plates were incubated for 1 hr at 37C and 5% CO2, followed by the addition of 5 uL of 2X Mito-MPS dye (BD Biosciences) into each well using Flying Reagent Dispenser (Aurora Discovery) and then following 30 min incubation at 37C. Fluorescence intensity (490nm excitation and 535nm emission for monomers; and 540nm excitation and 590nm emissions for aggregates) was measured using an Envision plate reader.
With `CC(C)CCCC(C)(C)O` the Potency was “inactive”. With `CC(=O)CCCCn1c(=O)c2c(ncn2C)n(C)c1=O` the Potency was “inactive”. For `O=C(O)c1ccc(Cl)cc1Cl`, the Potency was “inactive”. In the case of `CCCCCCOc1ccccc1C(N)=O`, the Potency is reported as 6.68 µM (active). In the case of `COC(=O)[C@@H]1[C@H]2C[C@H]3c4[nH]c5ccccc5c4CCN3C[C@@H]2CC[C@@H]1O`, the Potency is reported as “inactive”. For `COC(=O)CCc1ccc(OCC(O)CNC(C)C)cc1` (stereo not given), the Potency was “inactive”. In the case of `c1ccc2c(c1)ccc1c3ccccc3ccc21`, the Potency is reported as “inactive”. With `CC(C)NCC(O)COc1cccc2[nH]ccc12` (stereo not given) the Potency was “inactive”. In the case of `CC(C)=O`, the Potency is reported as “inactive”. In the case of `C=CCCCCCCCCCCCC`, the Potency is reported as “inactive”. For `FC(F)(F)c1ccccc1-n1ccnc1`, the Potency was “inactive”. In the case of `CC(C)(C)OC(=O)c1ccc(O)cc1`, the Potency is reported as 21.7 µM (active). In the case of `Cc1ccc(C=O)cc1C`, the Potency is reported as “inactive”. With `O=C1c2cccc3c2[C@H](CCC3)CN1[C@@H]1CN2CCC1CC2` the Potency was “inactive”. With `CC(=O)OC(C)OC(=O)C(C)c1ccc(-c2ccccc2)c(F)c1` (stereo not given) the Potency was “inactive”. In the case of `C[C@@H](O)[C@H]1C(=O)N2C(C(=O)O)=C(SCCN=CN)C[C@H]12`, the Potency is reported as “inactive”. In the case of `CN1C(C)(C)CCCC1(C)C`, the Potency is reported as “inactive”. In the case of `NS(=O)(=O)c1ccc(NC(=O)CCC(=O)O)cc1`, the Potency is reported as “inactive”. In the case of `O=C(O)c1cc(Br)c(O)c(Br)c1`, the Potency is reported as “inactive”. For `C=C(C)C(=O)OCCOP(=O)(O)OCCOC(=O)C(=C)C`, the Potency was “inactive”. In the case of `OCCCCC(O)CO` (stereo not given), the Potency is reported as “inactive”. With `NCCS` the Potency was “inactive”. For `CN(C)C(=O)CNC(=O)Cc1ccccc1`, the Potency was “inactive”. In the case of `CC(=C(CCOC(=O)C(C)C)SSC(CCOC(=O)C(C)C)=C(C)N(C=O)Cc1cnc(C)nc1N)N(C=O)Cc1cnc(C)nc1N`, the Potency is reported as “inactive”. For `O=C(c1ccc(O)cc1)c1ccc(O)c(O)c1O`, the Potency was 27.4 µM (active). For `O=C(CS(=O)Cc1ccco1)NC/C=C\COc1cc(CN2CCCCC2)ccn1` (stereo not given), the Potency was “inactive”. In the case of `CCc1ccc(C=O)cc1`, the Potency is reported as “inactive”. For `CC(CO)c1ccccc1` (stereo not given), the Potency was “inactive”. For `NCCN1CCOCC1`, the Potency was “inactive”. For `CC(C)OC(=O)CCCCC(=O)OC(C)C`, the Potency was 54.6 µM (active). With `C=C(C)C(=O)OCc1ccccc1` the Potency was “inactive”. In the case of `CC(=O)/C=C/C1C(C)=CCC(C)C1(C)C` (stereo not given), the Potency is reported as “inactive”. With `CC(C)CCCCOC(=O)c1ccccc1C(=O)OCCCCC(C)C` the Potency was “inactive”. With `CC1(CO)CN(c2ccccc2)NC1=O` (stereo not given) the Potency was “inactive”. For `CCCCC(CC)COCCO` (stereo not given), the Potency was “inactive”. In the case of `COc1cc(C(=S)N2CCOCC2)cc(OC)c1OC`, the Potency is reported as “inactive”. With `CN=C(NC#N)Nc1ccc(C2=NNC(=O)CC2C)cc1` (stereo not given) the Potency was “inactive”. In the case of `CCCCCCOC(=O)CC`, the Potency is reported as “inactive”. With `O=C(NCCN1CCOCC1)c1ccc(Cl)cc1` the Potency was “inactive”. In the case of `O=C(OCC(COC(=O)c1cccnc1)(COC(=O)c1cccnc1)COC(=O)c1cccnc1)c1cccnc1`, the Potency is reported as “inactive”.
